# Data as given in publication PMC7862700, “An all-to-all approach to the identification of sequence-specific readers for epigenetic DNA modifications on cytosine”.
# Assays:
# Experiment in all cases: DAPPL (digital affinity profiling via proximity ligation, sequencing); 10 mM Tris-HCl pH 7.5, 50 mM NaCl, 1 mM DTT, 4% glycerol, room temperature, 30 min; GST-TFs on glutathione beads, 16-mer random dsDNA library, 0.1% formaldehyde crosslink after washing; high values mean tight binding
# Conditions in all cases: protein: recombinant; tags: N-terminal GST; dsDNA, one strand shown
# FLI1 = molecular target: T1, FLI1 (Homo sapiens, UniProt Q01543 1-452)
# T1 sequence: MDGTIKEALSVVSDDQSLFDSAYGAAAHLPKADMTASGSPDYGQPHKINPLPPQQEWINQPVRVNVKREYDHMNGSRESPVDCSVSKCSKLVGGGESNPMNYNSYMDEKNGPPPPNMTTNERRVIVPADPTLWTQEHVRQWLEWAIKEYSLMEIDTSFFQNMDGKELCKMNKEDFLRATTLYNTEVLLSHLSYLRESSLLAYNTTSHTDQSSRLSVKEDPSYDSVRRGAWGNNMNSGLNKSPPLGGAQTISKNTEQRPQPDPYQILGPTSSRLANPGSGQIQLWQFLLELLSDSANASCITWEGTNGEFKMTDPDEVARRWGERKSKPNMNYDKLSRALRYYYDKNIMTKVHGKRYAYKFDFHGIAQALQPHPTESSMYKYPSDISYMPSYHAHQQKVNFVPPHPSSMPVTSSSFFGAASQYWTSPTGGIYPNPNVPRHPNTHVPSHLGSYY
# Outline: (§1)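 Binding signal is each hexamer's read frequency for a factor divided by its frequency in the tag-only sample. The factors were GST-fused human transcription factors from yeast, captured on glutathione beads, DNA-barcoded and pooled with that sample. Pools were incubated with 200 nmole of a random double-stranded 16-mer DNA library in Tris/NaCl/DTT/glycerol buffer at room temperature for 30 min, then washed, crosslinked with 0.1% formaldehyde, proximity-ligated with BsaI/T4 ligase (1 h, 37 °C), PCR-amplified and sequenced on an Illumina NextSeq500.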
# ELK1 = molecular target: T2, ELK1 (Homo sapiens, UniProt P19419 1-428)
# T2 sequence: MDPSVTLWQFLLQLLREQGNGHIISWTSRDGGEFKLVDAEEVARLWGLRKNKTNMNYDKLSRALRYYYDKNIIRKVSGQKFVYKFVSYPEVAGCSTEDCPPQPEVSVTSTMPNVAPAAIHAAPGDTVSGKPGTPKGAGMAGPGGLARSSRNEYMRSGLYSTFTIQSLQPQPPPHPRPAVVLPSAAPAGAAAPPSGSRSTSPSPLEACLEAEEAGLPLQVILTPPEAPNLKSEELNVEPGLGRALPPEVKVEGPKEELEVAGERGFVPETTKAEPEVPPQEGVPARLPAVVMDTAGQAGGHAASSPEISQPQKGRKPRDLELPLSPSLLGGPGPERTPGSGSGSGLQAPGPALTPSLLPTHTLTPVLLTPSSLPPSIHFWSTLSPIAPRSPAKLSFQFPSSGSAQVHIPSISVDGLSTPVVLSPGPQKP
# Outline: as §1
# GABPA = molecular target: T3, GABPA (Homo sapiens, UniProt Q06546 1-454)
# T3 sequence: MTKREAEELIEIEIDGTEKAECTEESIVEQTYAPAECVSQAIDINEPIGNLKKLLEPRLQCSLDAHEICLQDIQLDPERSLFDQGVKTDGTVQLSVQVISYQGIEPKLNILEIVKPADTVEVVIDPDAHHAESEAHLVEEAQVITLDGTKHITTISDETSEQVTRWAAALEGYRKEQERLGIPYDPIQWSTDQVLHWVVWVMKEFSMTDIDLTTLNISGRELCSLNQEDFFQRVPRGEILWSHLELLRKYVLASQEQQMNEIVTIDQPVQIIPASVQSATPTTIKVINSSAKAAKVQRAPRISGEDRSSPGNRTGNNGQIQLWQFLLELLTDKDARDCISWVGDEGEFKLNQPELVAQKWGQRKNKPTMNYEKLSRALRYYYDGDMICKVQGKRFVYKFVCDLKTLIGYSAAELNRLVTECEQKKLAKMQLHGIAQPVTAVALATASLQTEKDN
# Outline: as §1
# ERG = molecular target: T4, ERG (Homo sapiens, UniProt P11308 1-479)
# T4 sequence: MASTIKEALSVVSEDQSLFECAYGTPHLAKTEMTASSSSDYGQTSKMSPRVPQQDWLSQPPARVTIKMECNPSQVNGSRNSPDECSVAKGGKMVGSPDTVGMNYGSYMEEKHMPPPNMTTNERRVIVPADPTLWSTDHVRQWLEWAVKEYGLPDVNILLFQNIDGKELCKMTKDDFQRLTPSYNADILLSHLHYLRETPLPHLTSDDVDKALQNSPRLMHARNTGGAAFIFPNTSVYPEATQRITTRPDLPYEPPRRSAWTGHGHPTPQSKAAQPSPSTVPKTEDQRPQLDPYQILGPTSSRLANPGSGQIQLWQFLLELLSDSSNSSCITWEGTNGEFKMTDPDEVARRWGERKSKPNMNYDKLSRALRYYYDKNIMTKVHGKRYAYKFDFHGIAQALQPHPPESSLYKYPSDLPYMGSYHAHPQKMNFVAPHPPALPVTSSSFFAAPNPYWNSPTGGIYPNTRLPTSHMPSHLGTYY
# Outline: as §1
# ELF1 = ELF1 (Homo sapiens, UniProt P32519 1-619)
# Outline: as §1
# EHF = molecular target: T5, EHF (Homo sapiens, UniProt Q9NZC4 1-300)
# T5 sequence: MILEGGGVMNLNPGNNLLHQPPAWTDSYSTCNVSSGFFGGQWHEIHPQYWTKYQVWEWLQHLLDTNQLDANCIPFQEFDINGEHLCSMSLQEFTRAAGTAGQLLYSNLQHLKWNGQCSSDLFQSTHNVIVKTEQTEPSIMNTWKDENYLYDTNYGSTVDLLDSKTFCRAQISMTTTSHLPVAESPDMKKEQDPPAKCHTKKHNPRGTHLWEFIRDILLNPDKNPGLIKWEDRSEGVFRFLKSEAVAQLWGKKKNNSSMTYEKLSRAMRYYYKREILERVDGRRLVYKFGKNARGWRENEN
# Outline: as §1
# SPI1 = SPI1 (Homo sapiens, UniProt P17947 1-270)
# Outline: as §1
# SPIB = SPIB (Homo sapiens, UniProt Q01892 1-262)
# Outline: as §1
# ELK3 = molecular target: T6, ELK3 (Homo sapiens, UniProt P41970 1-407)
# T6 sequence: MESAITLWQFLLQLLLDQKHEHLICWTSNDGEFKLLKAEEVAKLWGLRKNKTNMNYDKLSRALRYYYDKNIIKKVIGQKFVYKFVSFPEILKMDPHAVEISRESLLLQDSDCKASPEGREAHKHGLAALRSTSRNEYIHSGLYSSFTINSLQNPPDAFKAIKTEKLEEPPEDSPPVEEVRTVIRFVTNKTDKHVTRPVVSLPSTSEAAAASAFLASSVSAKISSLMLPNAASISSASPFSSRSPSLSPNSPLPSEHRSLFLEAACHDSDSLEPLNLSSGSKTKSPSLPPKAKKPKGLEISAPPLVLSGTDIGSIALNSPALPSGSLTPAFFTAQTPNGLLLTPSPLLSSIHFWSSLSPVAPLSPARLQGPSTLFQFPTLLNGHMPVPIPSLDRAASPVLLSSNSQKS
# Outline: as §1
# Chain of SPIB (Q01892 whole entry): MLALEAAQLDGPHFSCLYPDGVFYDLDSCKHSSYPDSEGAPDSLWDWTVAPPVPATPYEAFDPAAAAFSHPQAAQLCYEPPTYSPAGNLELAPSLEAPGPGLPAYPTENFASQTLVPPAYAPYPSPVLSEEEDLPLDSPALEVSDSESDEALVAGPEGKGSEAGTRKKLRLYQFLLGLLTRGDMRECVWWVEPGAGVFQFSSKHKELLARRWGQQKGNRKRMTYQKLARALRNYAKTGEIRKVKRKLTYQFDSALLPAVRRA
# Chain of ELF1 (P32519 whole entry): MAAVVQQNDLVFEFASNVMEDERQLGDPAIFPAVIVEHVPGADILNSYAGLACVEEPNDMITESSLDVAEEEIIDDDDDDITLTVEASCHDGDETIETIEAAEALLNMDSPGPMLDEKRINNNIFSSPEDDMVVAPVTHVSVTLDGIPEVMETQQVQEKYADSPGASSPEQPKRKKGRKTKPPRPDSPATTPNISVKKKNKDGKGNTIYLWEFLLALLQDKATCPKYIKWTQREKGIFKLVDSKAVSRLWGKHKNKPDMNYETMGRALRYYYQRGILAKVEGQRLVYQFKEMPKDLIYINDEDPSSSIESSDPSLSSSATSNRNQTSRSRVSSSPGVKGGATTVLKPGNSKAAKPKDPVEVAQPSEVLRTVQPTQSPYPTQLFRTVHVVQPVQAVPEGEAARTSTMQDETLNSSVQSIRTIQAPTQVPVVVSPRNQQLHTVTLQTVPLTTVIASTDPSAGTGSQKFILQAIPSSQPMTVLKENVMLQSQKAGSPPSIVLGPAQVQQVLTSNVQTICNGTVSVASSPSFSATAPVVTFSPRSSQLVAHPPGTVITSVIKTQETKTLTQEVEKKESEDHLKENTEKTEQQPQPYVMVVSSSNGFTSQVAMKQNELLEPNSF
Sequence,binding signal (FLI1),binding signal (ELK1),binding signal (GABPA),binding signal (ERG),binding signal (ELF1),binding signal (EHF),binding signal (SPI1),binding signal (SPIB),binding signal (ELK3)
ATGTCT,"1.21 fold enrichment (6-mer frequency, TF over GST control)","1.28 fold enrichment (6-mer frequency, TF over GST control)","1.36 fold enrichment (6-mer frequency, TF over GST control)","1.22 fold enrichment (6-mer frequency, TF over GST control)","1.29 fold enrichment (6-mer frequency, TF over GST control)","1.13 fold enrichment (6-mer frequency, TF over GST control)","1.32 fold enrichment (6-mer frequency, TF over GST control)","1.3 fold enrichment (6-mer frequency, TF over GST control)","1.18 fold enrichment (6-mer frequency, TF over GST control)"
CCCGCA,"1.23 fold enrichment (6-mer frequency, TF over GST control)","1.2 fold enrichment (6-mer frequency, TF over GST control)","1.25 fold enrichment (6-mer frequency, TF over GST control)","1.15 fold enrichment (6-mer frequency, TF over GST control)","1.29 fold enrichment (6-mer frequency, TF over GST control)","1.29 fold enrichment (6-mer frequency, TF over GST control)","1.22 fold enrichment (6-mer frequency, TF over GST control)","1.29 fold enrichment (6-mer frequency, TF over GST control)","1.25 fold enrichment (6-mer frequency, TF over GST control)"
GATTAT,"1.04 fold enrichment (6-mer frequency, TF over GST control)","1.1 fold enrichment (6-mer frequency, TF over GST control)","1.1 fold enrichment (6-mer frequency, TF over GST control)","1.06 fold enrichment (6-mer frequency, TF over GST control)","1.02 fold enrichment (6-mer frequency, TF over GST control)","1.09 fold enrichment (6-mer frequency, TF over GST control)","1.03 fold enrichment (6-mer frequency, TF over GST control)","1.11 fold enrichment (6-mer frequency, TF over GST control)","1.07 fold enrichment (6-mer frequency, TF over GST control)"
